Consider 40 compounds from PubChem BioAssay (EPA / NIEHS).

Active and inactive are the calls of the source. The calls were made as follows: active = hit-call score of the fitted dose curve at least 0.9, where 1 is the maximum; inactive = score below 0.9.

The test is described as follows: APR_HepG2_P-H2AX_1hr: Apredica 1-hour HepG2 Assay for H2AX Phosphorylation (AID 2282673). As to conditions: high-content imaging, actives raise or lower the signal. How it is done:
APR_HepG2_1hr is a cell-based, multiplexed-readout assay that uses HepG2, a human liver cell line, with measurements taken at 1 hour after chemical dosing in a 384-well plate.APR_HepG2_P-H2AX_1hr is one of 10 assay component(s) measured or calculated from the APR_HepG2_1hr assay. It is designed to make measurements of dna content, a form of viability reporter, as detected with fluorescence intensity signals by HCS Fluorescent Imaging technology.Data from the assay component APR_HepG2_P-H2AX_1hr was analyzed into 1 assay endpoint. This assay endpoint, APR_HepG2_P-H2AX_1hr, was analyzed with bidirectional fitting relative to DMSO as the negative control and baseline of activity. Using a type of viability reporter, measures of protein for gain or loss-of-signal activity can be used to understand the signaling at the pathway-level as they relate to the gene . Furthermore, this assay endpoint can be referred to as a primary readout, because this assay has produced multiple assay endpoints where this one serves a signaling function. To generalize the intended target to other relatable targets, this assay endpoint is annotated to the dna binding intended target family, where the subfamily is cellular response to DNA damage stimulus.
Cells were treated with dimethyl sulfoxide (DMSO) as a solvent control at a final concentration of 0.5% v/v or with compounds in DMSO with a resulting final DMSO concentration of 0.5% v/v. Compound treatment was done at concentrations of 0.39, 0.78, 1.56, 3.12, 6.24, 12.5, 25, 50, 100, and 200 uM in duplicate on each plate. Cells were treated with compounds for 1, 24, or 72 hr. Carbonyl […] m-chloro-phenylhydrazone (CCCP) and taxol were used as positive controls for mitochondrial function and cytoskeletal stability, respectively; DMSO served as the negative control for this experiment. Cells were fixed by the direct addition of 50 uL formaldehyde in Hank's Balanced Salt Solution (HBSS) to a final concentration of 3.7%. After incubation in the fixation medium for 30 min at room temperature (293-298 K), cells were rinsed twice with HBSS and treated with cell permeabilization buffer (16 uL of 0.5% Triton X-100) for 10 min at room temperature (293-298 K) before labeling. For mitochondrial membrane potential and mitochondrial measurements, pre-fixed cells were incubated with 50 uL of MitoTracker Red CMXRos (Invitrogen) at a concentration of 250 nM for 30 min before fixation. In the remaining cases, post-fixed cells were labeled by incubation with a multiplexed mixture of primary antibodies in HBSS for 60 min at room temperature (293-298 K) to detect immunoreactivity of c-Jun (1:500), phospho-histone H3 (1:100), phospho-histone H2A.x (1:200), p53 (1:400), alpha-tubulin (1:200) and Hoechst 33342 (2 ug/mL). Cells were labeled for multiplexed imaging on two separate plates: a) Hoechst 33342, MitoTracker Red, phospho-histone H3, and alpha-tubulin, and b) Hoechst 33342, phospho-histone H2A.x, and c-Jun. A final rinse with HBSS (50 uL) was performed before analysis. The primary and secondary antibodies for the proteins were phospho-histone H3 (rabbit anti-phospho-histone H3 and FITC-donkey anti-rabbit IgG), phospho-histone H2A.x (mouse anti-phospho-histone H2A.x and FITC-donkey anti-mouse IgG), c-Jun (rabbit anti-phospho-c-Jun and Cy3-donkey anti-rabbit IgG), p53 (sheep anti-p53 and Cy5-donkey anti-sheep IgG), alpha-tubulin (mouse anti-alpha-tubulin and Cy5-donkey anti-mouse IgG). These antibodies are available as the CellCiphr HepG2 assay kit (Millipore).Digital images of each well were captured using a Cellomics ArrayScan VTI (Thermo Scientific Cellomics) (0.8 NA objective, 0.63x optical coupler, and XF-93 filter set) at 20x magnification. The images were acquired using the autofocus feature of the ArrayScan instrument, which entails the following steps. First, the camera focuses on channel 1 (Hoechst 33342), where nuclei are identified. Second, a Z offset of 1 um is used for capturing mitochondria (MitoTracker Red). […]
Take `CCOC(=O)C(Cl)Cc1cc(-n2nc(C)n(C(F)F)c2=O)c(F)cc1Cl` (stereo not given): the call was inactive.

Turning to `CON(C)C(=O)Nc1ccc(Cl)c(Cl)c1`, the outcome was inactive.

`CC1=C(C(=O)Nc2ccccc2)SCCO1`: the call was inactive.

For the compound `CCCCNC(=O)OCC#CI`, the outcome was inactive.

As for `O=C(Nc1ccccc1)Nc1ccnc(Cl)c1`, the outcome was inactive.

As for `CNC(=O)ON=CC(C)(C)SC`, the result was inactive.

With `COc1nc(C)nc(NC(=O)NS(=O)(=O)c2ccccc2Cl)n1`, the call was inactive.

On to `CCCCOC(=O)c1ccccc1C(=O)OCCCC`, for which the result was inactive.

Regarding `CC1COC(Cn2cncn2)(c2ccc(Oc3ccc(Cl)cc3)cc2Cl)O1` (stereo not given), the call was inactive.

Consider `CCCCC(CC)COC(=O)c1ccccc1C(=O)OCC(CC)CCCC` (stereo not given), for which the compound was classed as inactive.

On to `CC(Oc1ccc(Cl)cc1Cl)C(=O)O` (stereo not given), for which the call was inactive.

`CCNc1nc(Cl)nc(NCC)n1`: the compound was called inactive.

Regarding `CN(C)C(=S)SSC(=S)N(C)C`, the outcome was inactive.

As for `COC(=O)C(C)Oc1ccc(Oc2ccc(Cl)cc2Cl)cc1` (stereo not given), the compound was classed as inactive.

As to `COP(=S)(OC)Oc1nc(Cl)c(Cl)cc1Cl`, the outcome was inactive.

Regarding `CCCN(CCC)c1c([N+](=O)[O-])cc(S(N)(=O)=O)cc1[N+](=O)[O-]`, the AC50 is 88.7 µM (active).

Turning to `N#CC(CCc1ccc(Cl)cc1)(Cn1cncn1)c1ccccc1` (stereo not given), the call was inactive.

On to `COC(=O)c1ccccc1C(=O)OC`, for which the outcome was inactive.

Turning to `COc1ccc(C(c2ccc(OC)cc2)C(Cl)(Cl)Cl)cc1`, the result was inactive.

With `COP(N)(=O)SC` (stereo not given), the call was inactive.

For the compound `CCON=C(CC)C1=C(O)CC(c2c(C)cc(C)cc2C)CC1=O` (stereo not given), the result was inactive.

As for `C=CC1(C)OC(=O)N(c2cc(Cl)cc(Cl)c2)C1=O` (stereo not given), the outcome was inactive.

As for `CCOP(=S)(OCC)SCn1c(=O)oc2cc(Cl)ccc21`, the outcome was inactive.

Regarding `Cc1ccc(-c2c(Cl)nc(C#N)n2S(=O)(=O)N(C)C)cc1`, the outcome was inactive.

With `COC(=O)C=C(C)OP(=O)(OC)OC`, the compound was called inactive.

For `CCNc1nc(Cl)nc(NC(C)C)n1`, the outcome was inactive.

For `COc1cnc(OC)n2nc(NS(=O)(=O)c3c(OCC(F)F)cccc3C(F)(F)F)nc12`, the outcome was inactive.

Regarding `C=CCC1=C(C)C(OC(=O)C2C(C=C(C)C)C2(C)C)CC1=O` (stereo not given), the outcome was inactive.

`C#CCOS(=O)OC1CCCCC1Oc1ccc(C(C)(C)C)cc1` (stereo not given): the compound was called inactive.

`OC(c1ccc(Cl)cc1)(c1cncnc1)c1ccccc1Cl` (stereo not given): the result was inactive.

As to `CC(C)(C)c1ccc(CSc2cnn(C(C)(C)C)c(=O)c2Cl)cc1`, the call was inactive.

As for `CC(C)C1(C)N=C(c2nc3ccccc3cc2C(=O)O)NC1=O` (stereo not given), the call was inactive.

For `O=C(O)c1nc(Cl)ccc1Cl`, the result was inactive.

As for `CC(C)Oc1cc(-n2nc(C(C)(C)C)oc2=O)c(Cl)cc1Cl`, the result was inactive.

On to `N#Cc1nn(-c2c(Cl)cc(C(F)(F)F)cc2Cl)c(N)c1S(=O)C(F)(F)F` (stereo not given), for which the result was inactive.

Turning to `CNC(=S)S`, the compound was called inactive.

Regarding `CCCC1COC(Cn2cncn2)(c2ccc(Cl)cc2Cl)O1` (stereo not given), the compound was classed as inactive.

In the case of `COC(=O)N(OC)c1ccccc1COc1ccn(-c2ccc(Cl)cc2)n1`, the result was inactive.

With `CCOc1cc(Oc2ccc(C(F)(F)F)cc2Cl)ccc1[N+](=O)[O-]`, the compound was classed as inactive.

For `Oc1ccccc1-c1ccccc1`, the outcome was inactive.
